Source: PubChem (several laboratories)
NOD2 RIPK2 PPI – blocks binding of human NOD2 to RIPK2; actives 0.38% (n = 360,000); AID 624267; inhibition, % at 4.98 µM; O43353; CHO BLA complementation NOD2-RIPK2, CCF4 ratio; in the data active = inhibition above about 21%;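 note: 0% = vehicle only and 100% = reference blocker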
ANO1 block – blocks the mouse calcium-activated chloride channel TMEM16A; Q8BHY3; HEK293 TMEM16A/YFP iodide influx fluorescence, ionomycin; normalized B-score (activity score, 25-100; higher = stronger inhibition) at 10 µM; actives 1.2% (n = 310,000);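 active = ratio plate-corrected score three or more library SD toward inhibition, starting fluorescence score within five deviations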;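 note: score derived from kinetic fluorescence span divided by baseline fluorescence per well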
ANO1 activ – activates or potentiates the mouse TMEM16A chloride channel | HEK293 TMEM16A/YFP-H148Q/I152L, iodide quench fluorescence; hits give low values | actives 0.3% (n = 340,000) | Q8BHY3 | B-score at 10 µM;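 active = fluorescence-ratio B-score plate-corrected deviation score at least 3 library SD below zero, with starting fluorescence score within 5 deviations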;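 note: channel opened by trigger with iodide after compound preincubation; score built on the fluorescence ratio of max minus min over baseline; more negative score means more quench and so TMEM16A activation or potentiation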
TLR9-MyD88 inh – TLR9-MyD88 interaction inhibition | Q9NR96+Q99836 | CHO BLA complementation TLR9-MyD88, CCF4 FRET ratio | inhibition, % at 4.98 µM | actives 0.21% (n = 340,000) | AID 504734;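 active = inhibition above the mean over all tested compounds plus 3 SD, cut at about 21% in these data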;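 note: 0% = DMSO only wells and 100% = clavulanate BLA inhibitor control wells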
Target sequence (Q99836 whole entry, looked up): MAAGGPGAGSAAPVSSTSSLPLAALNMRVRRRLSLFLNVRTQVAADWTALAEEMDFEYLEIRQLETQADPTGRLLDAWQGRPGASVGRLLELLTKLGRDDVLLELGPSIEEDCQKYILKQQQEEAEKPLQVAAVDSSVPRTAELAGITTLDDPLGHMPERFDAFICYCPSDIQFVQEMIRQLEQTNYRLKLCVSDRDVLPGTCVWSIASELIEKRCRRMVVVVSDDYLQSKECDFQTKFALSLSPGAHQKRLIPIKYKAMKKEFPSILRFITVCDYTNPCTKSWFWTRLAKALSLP
Target sequence (Q9NR96 whole entry, looked up): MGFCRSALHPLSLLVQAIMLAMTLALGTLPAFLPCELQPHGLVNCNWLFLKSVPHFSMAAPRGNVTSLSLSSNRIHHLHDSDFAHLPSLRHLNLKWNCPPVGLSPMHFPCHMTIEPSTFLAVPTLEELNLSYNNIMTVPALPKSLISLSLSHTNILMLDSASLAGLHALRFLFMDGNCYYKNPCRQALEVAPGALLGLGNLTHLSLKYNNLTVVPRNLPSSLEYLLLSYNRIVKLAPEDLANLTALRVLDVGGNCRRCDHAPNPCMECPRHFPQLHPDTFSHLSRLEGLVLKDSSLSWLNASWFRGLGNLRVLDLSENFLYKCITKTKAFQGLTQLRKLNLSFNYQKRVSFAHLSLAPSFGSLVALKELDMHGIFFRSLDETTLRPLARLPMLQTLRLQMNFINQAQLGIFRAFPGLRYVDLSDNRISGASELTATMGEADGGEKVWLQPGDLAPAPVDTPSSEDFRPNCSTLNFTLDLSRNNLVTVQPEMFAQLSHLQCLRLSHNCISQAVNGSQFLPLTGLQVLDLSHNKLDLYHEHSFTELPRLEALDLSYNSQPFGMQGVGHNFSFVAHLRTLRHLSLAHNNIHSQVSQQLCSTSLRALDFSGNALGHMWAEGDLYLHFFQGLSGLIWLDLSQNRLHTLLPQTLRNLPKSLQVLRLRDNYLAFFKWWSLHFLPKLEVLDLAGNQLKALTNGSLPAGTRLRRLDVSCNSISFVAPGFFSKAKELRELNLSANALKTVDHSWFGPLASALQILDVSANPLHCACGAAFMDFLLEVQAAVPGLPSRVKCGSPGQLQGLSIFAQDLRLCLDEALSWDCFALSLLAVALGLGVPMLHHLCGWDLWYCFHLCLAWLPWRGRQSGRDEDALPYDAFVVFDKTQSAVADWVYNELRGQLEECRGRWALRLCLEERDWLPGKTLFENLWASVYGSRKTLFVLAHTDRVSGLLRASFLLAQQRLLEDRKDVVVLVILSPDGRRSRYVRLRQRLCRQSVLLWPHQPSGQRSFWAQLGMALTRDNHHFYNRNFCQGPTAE
TLR4 MyD88 comp – inhibitors of human TLR4-MyD88 binding; O00206+Q99836; HeLa CL3-4 TLR4/MyD88 BLA complementation, FRET ratio; inhibition, % at 8.4 µM; actives 0.18% (n = 200,000); AID 861; in the data active = inhibition above about 25%;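 note: 0% = vehicle and 100% = reference inhibitor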
HTR2A ag – agonists of mouse serotonin 5-HT2A receptor (HTR2A). AID 624169. P35363. CHO-K1 mHTR2A beta-arrestin complementation, luminescence; percent of 30 µM serotonin response. activation, % at 7.6 µM. actives 0.66% (n = 360,000);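 active = activation above a run cutoff, the mean activation of all tested compounds plus 3 SD, cut at about 14% in these data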;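 note: 0% = plate median of compound wells and 100% = 30 µM serotonin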
TLR4 MyD88 cnf – confirmation of human TLR4-MyD88 binding inhibitors | shares compounds with TLR4 MyD88 comp | HeLa CL3-4 BLA complementation, CCF4 FRET ratio | inhibition, % at 8.4 µM | actives 50% (n = 350) | AID 941;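 active = mean inhibition across three repeat runs above about 25% carried over from the earlier screen, limit read from the data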;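 note: plate controls were DMSO only for no effect and clavulanic acid blocking BLA at full dose for full effect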
BLA inh HeLa – inhibits beta-lactamase activity, counter-screen to TLR4-MyD88 binding inhibitors; actives 63% (n = 350); shares compounds with TLR4 MyD88 comp; AID 1237; HeLa BLA reporter, CCF4 FRET ratio; inhibition, % at 8.4 µM;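 active = mean inhibition over three repeats above about 26% taken from the earlier screen, limit read from the data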;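 note: HeLa cells stably expressing beta-lactamase reporter as counterscreen for TLR4-MyD88 inhibitors; 0% = DMSO and 100% = clavulanic acid full inhibition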
TLR9-MyD88 conf – confirmation of human TLR9-MyD88 binding inhibitors; actives 51% (n = 680); CHO TLR9/MyD88 BLA complementation, CCF4 FRET ratio; shares compounds with TLR9-MyD88 inh; inhibition, % at 4.98 µM; AID 540250;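 active = mean inhibition across three repeats above about 21% taken from the earlier screen, limit read from the data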;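 note: blue over green emission ratio reports constitutive TLR9 MyD88 association via BLA complementation; 0% = DMSO vehicle wells and 100% = clavulanate BLA inhibitor wells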
BLA counter – counter-screen for TLR9-MyD88 inhibitors: non-selective beta-lactamase inhibitors; shares compounds with TLR9-MyD88 inh; CHO-BLA cells, CCF4 FRET ratio, BLA reporter; inhibition, % at 4.98 µM; actives 7% (n = 680); AID 540251;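 active = mean inhibition above a 50% cutoff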;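 note: counterscreen of TLR9-MyD88 hits on CMV-driven BLA in CHO-K1 cells; 0% = DMSO alone and 100% = clavulanate blocking BLA; higher means less blue over green ratio so more BLA blockade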
TLR9 CHO cytotox – CHO cell toxicity counter-screen for TLR9-MyD88 inhibitors | inhibition, % at 4.98 µM | shares compounds with TLR9-MyD88 inh | actives 39% (n = 680) | TLR9-MyD88 CHO cells cytotoxicity, luminescence; in the data active = inhibition above about 11%
* = called active by the depositor; i = inactive; nt = not tested or not shown. Shown are actives, neighbours in structure and some others; about 2.4% of the full set was active somewhere.

SMILES	NOD2 RIPK2 PPI	ANO1 block	ANO1 activ	TLR9-MyD88 inh	TLR4 MyD88 comp	HTR2A ag	TLR4 MyD88 cnf	BLA inh HeLa	TLR9-MyD88 conf	BLA counter	TLR9 CHO cytotox
O=C(/C=C/c1c[nH]c2ccccc12)c1cccc2ccccc12	20	i	i	36*	33*	-1	22	47*	23*	23	8
CCCOC(=O)C1=C(C)NC2=C(C(=O)C(C(=O)OC)C(C)C2)C1c1ccc(N(CC)CC)cc1 (configuration not stated)	3	i	i	-13	-8	-7	nt	nt	nt	nt	nt
CC(C1CC1)N(Cc1ccccc1)C(=S)Nc1ccccc1 (configuration not stated)	-14	i	i	-2	5	-1	nt	nt	nt	nt	nt
CC1C/C(=C/c2cccn2C)C(=O)/C(=C/c2cccn2C)C1 (configuration not stated)	-4	i	i	37*	55*	-2	32*	61*	41*	40	1
Cc1cc(NC(=O)C(C)SCC(=O)OCc2ccc(Cl)cc2Cl)no1 (configuration not stated)	4	nt	i	-2	nt	-2	nt	nt	nt	nt	nt
CCc1ccccc1N(CC(=O)NCC1CCCO1)C(=O)CCC(=O)Nc1cc(C)on1 (configuration not stated)	0	i	i	5	nt	6	nt	nt	nt	nt	nt
CC(C)(C)c1cc(NC(=O)c2cccnc2)no1	-10	i	i	0	27*	2	7	0	nt	nt	nt
CC1=NOC(=O)/C1=C\c1ccc(-c2ccccc2Br)o1	0	nt	i	9	26*	-2	21	-18	nt	nt	nt
Cc1ccc(C(=O)Nc2cccc(C(F)(F)F)c2)cc1NC(=O)c1csc(-c2ccncc2)n1	-4	i	i	5	nt	-4	nt	nt	nt	nt	nt
COc1cc(/C=C/C(=O)OCC(=O)Nc2ccc3[nH]c(=O)[nH]c3c2)ccc1OC(F)F	-10	nt	nt	23*	nt	0	nt	nt	7	3	7
O=C(OCCN1C(=O)c2cccc3c(N4CCOCC4)ccc(c23)C1=O)c1ccc(Cl)cc1Cl	7	i	i	38*	40*	-2	58*	86*	68*	69*	29*
COc1ccc(C2C=C(c3cccs3)Nc3nc(CCCO)nn32)cc1 (configuration not stated)	nt	i	nt	nt	32*	nt	33*	56*	nt	nt	nt
Cc1ccc(NC(=O)c2ccc(Cl)c(N3C(=O)C=CC3=O)c2)cc1	51*	i	i	18	19	-3	nt	nt	nt	nt	nt
COC(=O)c1ccccc1S(=O)(=O)N(Cc1cc2cc3c(cc2[nH]c1=O)OCO3)C1CCCCC1	nt	i	nt	nt	3	nt	nt	nt	nt	nt	nt
COc1ccc(C(=O)Nc2ccccc2)cc1NC(=O)c1ccc([N+](=O)[O-])cc1	5	i	-7.2*	-5	nt	-2	nt	nt	nt	nt	nt
CCn1nc(-c2ccccc2)c2nc3ccccc3nc21	10	i	i	25*	25	1	nt	nt	35*	34	4
CC[C@H](C)/C=C(C)/C=C/C1=CC2=CC(=O)[C@]3(C)OC(=O)[C@@H](C(C)=O)[C@@H]3C2=CO1	19	i	i	32*	33*	-2	19	48*	27*	30	1
Cc1ccc(S(=O)(=O)N[C@H](C(=O)Oc2ccc3c(C(F)(F)F)cc(=O)oc3c2)c2ccccc2)cc1	58*	i	i	55*	32*	3	43*	56*	33*	40	-1
O=[N+]([O-])c1ccc(-c2ccc(/C=N/Nc3nc(NCc4ccccc4)nc(N4CCOCC4)n3)o2)cc1	10	i	i	36*	55*	-7	47*	76*	29*	31	3
O=C(Cn1cc(COc2c(F)c(F)cc(F)c2F)nn1)c1ccc(O)cc1	-13	nt	nt	3	nt	0	nt	nt	nt	nt	nt
O=C(CNS(=O)(=O)Cc1ccccc1)NCc1ccccc1	11	i	i	-1	nt	1	nt	nt	nt	nt	nt
OCCCc1nc2n(n1)C(c1ccccc1)C=C(c1ccccc1)N2 (configuration not stated)	64*	i	i	40*	35*	14	28*	50*	32*	32	3
CC(=O)OC1(C(C)=O)CCC2C3CC(Cl)C4=CC(=O)CCC4(C)C3CCC21C (configuration not stated)	7	nt	i	5	nt	4	nt	nt	nt	nt	nt
CN1/C(=C/C(=O)c2nc(S(C)(=O)=O)ncc2Cl)C(C)(C)c2ccccc21	70*	i	i	44*	36*	-11	29*	18	46*	25	99*
CN1CCN(/C=N/c2sc3c(c2C#N)CCCCC3)CC1	-14	i	i	3	-11	0	nt	nt	nt	nt	nt
SMILES	NOD2 RIPK2 PPI	ANO1 block	ANO1 activ	TLR9-MyD88 inh	TLR4 MyD88 comp	HTR2A ag	TLR4 MyD88 cnf	BLA inh HeLa	TLR9-MyD88 conf	BLA counter	TLR9 CHO cytotox
O=c1c(Br)c(Br)cnn1-c1ccccc1	19	nt	i	9	35*	14	20	-6	nt	nt	nt
Cc1ccc(C(=O)Nc2ncnc3sc4c(c23)CCCCC4)cc1	-5	i	i	4	-1	-1	nt	nt	nt	nt	nt
CCOC(=O)N1CCC(NC(=O)c2ccc3c(c2)N=C(CC)c2cc(C)ccc2S3)CC1	2	i	i	-4	nt	-2	nt	nt	nt	nt	nt
Nc1nc(CSc2nc3ccccc3[nH]2)cs1	-13	i	i	-7	-4	4	nt	nt	nt	nt	nt
O=C(NCc1cccnc1)c1ccc2c(=O)n(CCCN3CCCC3=O)c(=S)[nH]c2c1	-4	i	i	-3	-10	-5	nt	nt	nt	nt	nt
O=C(NCCSc1ccccc1)c1ccc(Br)cc1	-4	i	i	8	4	3	nt	nt	nt	nt	nt
Cc1ccc(O)c(NC(=O)c2ccccc2-c2ccccc2C(=O)O)c1	2	i	i	4	nt	8	nt	nt	nt	nt	nt
COc1ccccc1NC(=O)c1sc2nc(-c3ccco3)ccc2c1N	34*	i	i	42*	26*	0	21	51*	34*	34	3
FC(F)(F)c1ccc(N2CCN(Cc3ccc4c(c3)OCO4)CC2)nc1	-2	i	i	5	-13	2	nt	nt	nt	nt	nt
